The values below come from PubChem BioAssay (NCATS).

A short description of experiment [1]: qHTS assay for measurement of the activity of small molecule inhibitors on Zika virus induced Caspase-3 activity in human iPSC derived neural progenitor cells (hNPCs) (AID 1224857). Further: nearly all actives have a fitted effect of over 65% in size. Further: potency means the concentration at half of the fitted maximal effect. The settings on record: hNPCs ZIKV-induced caspase-3/7, Caspase-Glo luminescence, 6 h; series mostly up to 45.7 µM. The procedure, abridged:
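In medium with heparin 2 ug/ml and cyclopamine 2 uM, hNPCs (350 cells/well) received compound for one hour and then Zika virus at 2 FFU/cell; caspase activity was measured by Caspase-Glo 3/7 luminescence 6 h post-infection.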
In general terms: Quantitative high-throughput screening tests each substance at several concentrations.

Experiment [2] in a line: qHTS assay for measurement of the activity of small molecule inhibitors on Zika virus induced Caspase-3 activity in human astrocytoma cells (AID 1224859). The settings on record: SNB-19 ZIKV-induced caspase-3/7, luminescence, 6 h; series mostly up to 45.7 µM. In a few lines: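 A cell-based luminescent caspase-3/7 assay used SNB-19 cells infected with ZIKV (2 FFU/cell) for 6 h following 1 h compound pretreatment.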

Records with an inconclusive call do not appear. Where a call stands in place of a potency, no number is given. Activity calls are given as the source filed them. The call rests on the fitted dose curve; in most records, active means well fitted inhibition curve with a large enough effect; inconclusive means small, poorly fitted or top-dose-only effect; inactive means no such curve, though single readings can be large or run the other way.

Regarding `CN1CCC(Nc2ncc3ncnc(Nc4ccc(F)c(Cl)c4)c3n2)CC1`, the Potency entry in experiment [1] was “inactive”. Moreover, the molecule was called inactive in experiment [2].

Regarding `Oc1ccc(CCNCCCCCCNCCc2ccccc2)cc1O`, the Potency result in experiment [1] was “inactive”.

On to `CC(=O)Nc1c(I)c(NC(C)=O)c(I)c(C(=O)O)c1I`, for which the Potency result in experiment [1] was “inactive”.

With `CCCCN(CCCC)C(C(N)=O)c1ccc(OC)cc1` (stereo unspecified), in experiment [1], the Potency result is “inactive”.

Regarding `C/C(=N/NC(=O)c1ccncc1)C(=O)O`, in experiment [1], the Potency entry was “inactive”.

Regarding `CC(C)OP(=O)(CP(=O)(OC(C)C)OC(C)C)OC(C)C`, the Potency entry in experiment [1] was “inactive”.

Regarding `O=C(O)Cn1c(=O)n(Cc2ccc(Br)cc2F)c(=O)c2ccc(Cl)cc21`, the Potency result in experiment [1] is “inactive”.

For the molecule `Cc1oc(=O)oc1COC(=O)[C@@H]1N2C(=O)[C@@H](NC(=O)[C@H](N)c3ccccc3)[C@H]2SC1(C)C`, the Potency result in experiment [1] was “inactive”.

For `O=C(CCOCCOCCOCCOCCC(=O)Nc1c(I)cc(I)c(C(=O)O)c1I)Nc1c(I)cc(I)c(C(=O)O)c1I`, the Potency entry in experiment [1] is “inactive”.

In the case of `Cc1nc(N)nc(N)c1-c1ccc(Cl)c(Cl)c1`, the Potency result in experiment [1] was “inactive”.

In the case of `CSc1ccc(/C=C2/C(C)=C(CC(=O)O)c3cc(F)ccc32)cc1`, in experiment [1], the Potency result is “inactive”.

With `CC(=O)[C@H]1CC[C@H]2[C@@H]3C=CC4=CC(=O)CC[C@@]4(C)[C@@H]3CC[C@]12C`, the Potency result in experiment [1] was “inactive”. In experiment [2], the call was inactive.

For the molecule `CCCC(=O)Nc1ccc(O)c(C(C)=O)c1`, the Potency entry in experiment [1] is “inactive”.

On to `Cc1cc(CCCOc2c(C)cc(-c3noc(C(F)(F)F)n3)cc2C)on1`, for which the Potency entry in experiment [1] was “inactive”.

In the case of `CC[C@@]1(O)C(=O)OCc2c1cc1n(c2=O)Cc2c-1nc1ccccc1c2/C=N/OC(C)(C)C`, the Potency entry in experiment [1] was “inactive”.

Turning to `CCCC(=O)O[C@]1(C(=O)CC)CC[C@H]2[C@@H]3CCC4=CC(=O)CC[C@]4(C)[C@H]3[C@@H](O)C[C@@]21C`, in experiment [1], the Potency entry was “inactive”.

With `O=C(O)c1[nH]n(-c2ccc(S(=O)(=O)O)cc2)c(=O)c1N=Nc1ccc(S(=O)(=O)O)cc1`, the Potency entry in experiment [1] is “inactive”.

With `COc1ccc2c(c1)CCCC2=O`, in experiment [1], the Potency result was “inactive”.

Consider `OCCc1ccccc1`, for which, in experiment [1], the Potency result is “inactive”.

For `O=C1Nc2ccccc2C1(c1ccc(O)cc1)c1ccc(O)cc1`, the Potency result in experiment [1] was “inactive”.

Take `O=C(C1CCCCC1)N1CC(=O)N2CCCc3ccccc3C2C1` (stereo unspecified): the Potency result in experiment [1] is “inactive”.

For `CCC[C@H](N[C@@H](C)C(=O)N1[C@H](C(=O)O)C[C@@H]2CCCC[C@@H]21)C(=O)OCC`, in experiment [1], the Potency entry was “inactive”.

On to `NS(=O)(=O)c1cc2c(cc1Cl)CN(C1CCCCC1)C2=O`, for which the Potency entry in experiment [1] was “inactive”.

As for `CN1N=C(C(N)=O)CCC1=O`, the Potency result in experiment [1] is “inactive”.

Regarding `C1N2CN3CN1CN(C2)C3`, the Potency entry in experiment [1] is “inactive”.

Consider `CCC(=O)Oc1ccc2c(c1)CC[C@@H]1[C@@H]2CC[C@@]2(C)[C@H]1C[C@@H](OC(=O)CC)[C@@H]2OC(=O)CC`, for which, in experiment [1], the Potency entry was “inactive”.

For the molecule `CC(C)C[C@@H]1[C@H](c2ccccc2)OC(=O)N1CCCN1CCCCCC1`, the Potency result in experiment [1] was “inactive”.

As for `CCCC(=O)O[C@]1(C(=O)CCl)[C@@H](C)C[C@H]2[C@@H]3CCC4=CC(=O)C=C[C@]4(C)[C@@]3(F)C(=O)C[C@@]21C`, in experiment [1], the Potency result is “inactive”.

`Nc1nc(=O)n([C@@H]2O[C@H](CO)[C@@H](O)[C@@H]2F)cc1I`: the Potency result in experiment [1] is “inactive”.

As to `N#CSCC(=O)O`, the Potency result in experiment [1] is “inactive”.

For the molecule `CC(COc1ccccc1)NN` (stereo unspecified), the Potency result in experiment [1] is “inactive”.

`COc1cccc2c1[C@@H]1CN(CCCCn3c(=O)[nH]c4c(sc5ncc(-c6ccccc6)nc54)c3=O)C[C@@H]1CO2`: the Potency result in experiment [1] was “inactive”.

On to `Cc1cccc(N(C)C(=S)Oc2ccc3c(c2)CCC3)c1`, for which the Potency entry in experiment [1] is “inactive”.

`COc1cc(C(=O)NC2CCCNC2)cc(OC)c1OC` (stereo unspecified): the Potency entry in experiment [1] was “inactive”.

Take `CCOC(=O)N1CCC(Nc2ccc(Cl)cc2N)CC1`: in experiment [1], the Potency entry was “inactive”.

As for `CC(C)(C)C(O)/C=C/c1ccc2c(c1)OCO2` (stereo unspecified), in experiment [1], the Potency entry is “inactive”.

For the molecule `CN1CCCN=C1/C=C/c1cccs1`, the Potency result in experiment [1] was “inactive”. Further, the result in experiment [2] was inactive.

As to `CCc1cccc2c(CCO)c[nH]c12`, the Potency result in experiment [1] was “inactive”. In addition, the molecule was classed as inactive in experiment [2].

Turning to `C=CCNc1nc(NCC=C)nc(N2CCN(C(c3ccc(F)cc3)c3ccc(F)cc3)CC2)n1`, the Potency entry in experiment [1] was “inactive”. Further, the molecule was classed as inactive in experiment [2].

Consider `CCOC(=O)N1CCC(n2c(=O)[nH]c3cc(Cl)ccc32)CC1`, for which, in experiment [1], the Potency result is “inactive”. In addition, in experiment [2], the call was inactive.

Turning to `CCCCC/C=C\C/C=C\CCCCCCCC(=O)NC(C)c1ccccc1` (stereo unspecified), the Potency entry in experiment [1] is “inactive”. For the same molecule, the outcome in experiment [2] was inactive.

Consider `Cc1oc(-c2ccccc2)nc1CCC(=O)c1ccc(CC2SC(=O)NC2=O)cc1` (stereo unspecified), for which the Potency result in experiment [1] was “inactive”. Besides, the molecule was classed as inactive in experiment [2].

As for `C#Cc1ccc(-c2ccccc2F)cc1`, in experiment [1], the Potency entry is “inactive”. In addition, the molecule was called inactive in experiment [2].

With `CCN1CCN(C(=O)N[C@@H](C(=O)N[C@@H]2C(=O)N3[C@@H]2SC(C)(C)[C@H]3C(=O)O)c2ccccc2)C(=O)C1=O`, the Potency entry in experiment [1] was “inactive”. Further, in experiment [2], the outcome was inactive.

For `CCCCOCCOC(=O)c1cccnc1`, the Potency result in experiment [1] was “inactive”. Moreover, in experiment [2], the result was inactive.

In the case of `C[C@H]1NCc2cc(-c3ccc4c(=O)c(C(=O)O)cn(C5CC5)c4c3OC(F)F)ccc21`, the Potency result in experiment [1] is “inactive”. In addition, the molecule was classed as inactive in experiment [2].

`Cc1cc(O)c(C)c(C)c1O`: in experiment [1], the Potency result is “inactive”. Also, in experiment [2], the result was inactive.

Turning to `Cc1nc([N+](=O)[O-])cn1-c1ccc([N+](=O)[O-])cc1`, the Potency entry in experiment [1] was “inactive”. In addition, in experiment [2], the outcome was inactive.

Consider `CCN(CC)C(=O)C1CN2CCc3cc(OC)c(OC)cc3C2CC1OC(C)=O` (stereo unspecified), for which, in experiment [1], the Potency result was “inactive”. Besides, the outcome in experiment [2] was inactive.

On to `O=C(CCC1CCN(Cc2ccccc2)CC1)c1ccc2c(c1)NCCCC2`, for which the Potency result in experiment [1] was “inactive”. Besides, in experiment [2], the call was inactive.

Turning to `COc1ccc2nc(SCc3ncc(C)c(OC)c3C)[nH]c2c1`, the Potency result in experiment [1] is “inactive”. In addition, the outcome in experiment [2] was inactive.

Turning to `O=C1OC2(c3ccccc31)c1cc(I)c(O)c(I)c1Oc1c2cc(I)c(O)c1I`, the Potency result in experiment [1] is “inactive”. The molecule was classed as inactive in experiment [2].

For `Nc1cc(C(F)(F)F)ccc1S`, the Potency in experiment [1] was 14.1 µM (active). Besides, the molecule was called inactive in experiment [2].

Take `NCC(=O)O`: the Potency result in experiment [1] was “inactive”. Also, the molecule was classed as inactive in experiment [2].

Turning to `Nc1nnnn1-c1ccccc1`, the Potency entry in experiment [1] is “inactive”. Also, in experiment [2], the outcome was inactive.
